One may read the AC50 as the concentration at which the activity in the assay is half-maximal.

Among the data in PubChem BioAssay AID2284385 (EPA ToxCast) are AC50 and outcome values, retold here.

Active and inactive are the calls of the source. How the source made its calls: active means hit-call score of the fitted dose curve at least 0.9, where 1 is the maximum; inactive means score below 0.9.

The assay deals with human Peroxisome proliferator-activated Receptor alpha (PPARa), PPARA (gene 5465) (UniProt Q07869). Put plainly: ERF_TW_NR_COA_hPPARA: Eurofins (ERF) Nuclear Receptor (NR) Functional Coactivator Assay for human Peroxisome proliferator-activated Receptor alpha (PPARa) Agonism & Antagonism, conducted at Taiwan lab site. How it is done: ERF_TW_NR_COA_hPPARA is a biochemical, single-readout assay that uses extracted gene-proteins in a cell-free assay. Measurements were taken 3 hours after chemical dosing in a 96-well plate. See PPARalpha Human NHR Functional Agonist Coactivator Assay, Panlabs.ERF_TW_NR_COA_hPPARA is an assay component calculated from the ERF_TW_NR_COA_hPPARA assay. It is designed to measure FRET using a type of binding reporter as detected by fluorescence intensity of GW7647 with fluorimetry technology.Data from the assay component ERF_TW_NR_COA_hPPARA was analyzed at the assay endpoint, ERF_TW_NR_COA_hPPARA, in the positive analysis fitting direction relative to DMSO as the negative control and baseline of activity. Using a type of binding reporter, gain-of-signal activity can be used to understand changes in binding as they relate to gene PPARA. To generalize the intended target to other relatable targets, this assay endpoint is annotated to the nuclear receptor intended target family, where the subfamily is non-steroidal.
Sequence of human Peroxisome proliferator-activated Receptor alpha (PPARa), PPARA (gene 5465) (Q07869 whole entry, looked up): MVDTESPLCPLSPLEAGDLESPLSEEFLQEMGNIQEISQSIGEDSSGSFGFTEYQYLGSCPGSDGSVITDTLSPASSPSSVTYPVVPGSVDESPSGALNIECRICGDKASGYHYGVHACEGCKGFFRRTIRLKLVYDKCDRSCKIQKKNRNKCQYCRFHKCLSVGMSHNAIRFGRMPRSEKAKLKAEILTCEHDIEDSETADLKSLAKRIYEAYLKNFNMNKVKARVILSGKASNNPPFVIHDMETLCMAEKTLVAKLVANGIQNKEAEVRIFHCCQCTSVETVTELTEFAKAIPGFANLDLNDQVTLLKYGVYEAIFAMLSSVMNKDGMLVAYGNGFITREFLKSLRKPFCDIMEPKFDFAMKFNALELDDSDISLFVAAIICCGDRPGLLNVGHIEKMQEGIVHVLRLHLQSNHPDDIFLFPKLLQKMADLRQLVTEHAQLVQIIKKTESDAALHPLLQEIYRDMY
Human recombinant peroxisome proliferators-activated receptor alpha (PPARA, PPARa, PPAR-alpha) hPPAR, NR1C1) receptors expressed in insect are used. Test compound and/or vehicle is incubated with the 2.5 nM receptors and binding buffer in modified kit buffer pH 7.4 for 3 hours at RT. Determination of the amount of complex formed is read microplate reader (excitation:337 nm, emission: 520/490 nm). Test compound-induced increase fluorescence by 50 percent or more (>/=50%) relative to the 1 uM GW7647 response indicates possible PPARa receptor agonist activity. Test compound-induced inhibition of 20 nM GW7647-induced fluorescence response by 50 percent or more (>/=50%) indicates receptor antagonist activity.
On to `O=C(Cl)C(F)(F)C(F)(F)C(F)(F)C(F)(F)C(F)(F)C(F)(F)F`, for which the AC50 was 31.6 µM (active).

For the molecule `O=C(O)C(F)(F)C(F)(F)C(F)(F)C(F)(F)C(F)(F)C(F)(F)C(F)(F)C(F)(F)Cl`, the call was inactive.

On to `O=C(O)C(F)(F)C(F)(F)C(F)(F)C(F)(F)C(F)(F)C(F)(F)C(F)F`, for which the AC50 was 31.1 µM (active).

`O=C(CC(=O)C(F)(F)C(F)(F)C(F)(F)F)c1cccs1`: the result was inactive.

In the case of `CN(CCOc1ccc(CC2SC(=O)NC2=O)cc1)c1ccccn1` (configuration not stated), the molecule was classed as inactive.

In the case of `O=C(O)CCC(F)(F)C(F)(F)C(F)(F)F`, the result was inactive.

As to `CC(C)(Oc1ccc(C(=O)c2ccc(Cl)cc2)cc1)C(=O)O`, the AC50 is 15.7 µM (active).
